Drawing on PubChem BioAssay (NCI), this text covers growth for 8 molecules.

SMILES strings stand for the structures. The panel holds about 83,000 compounds, 20% with a hit somewhere; the sample as a whole holds those more often.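 Cells were grown in 96-well plates and exposed to the test compound at a single concentration for 48 hours; results are reported as percent growth, with values below 10 considered active.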 Unmarked numbers belong to inactive results. Calls of active or inactive are those of the source.

Some test systems named below: SR leukemia; RPMI-8226 leukemia; OVCAR-8 ovarian; OVCAR-5 ovarian; OVCAR-4 ovarian; SK-OV-3 ovarian; IGROV1 ovarian; OVCAR-3 ovarian; HS 578T breast; NCI/ADR-RES ovarian; T-47D breast; BT-549 breast; MDA-MB-435 melanoma; SW-620 colon; MCF7 breast; HCT-116 colon; HCC-2998 colon; KM12 colon.
Common to all, as to assay: NCI-60 one-dose screen, 48 h (100 = growth as untreated, 0 = no growth, -100 = all killed)
Common to all, as to conditions: 10 µM unless noted

Take `COc1ncc2cc1NS(=O)(=O)c1cccc(c1)C(=O)NCC1=CC=C(S1)c1ncnc3c1SC2=C3C`: the growth in the experiment on SR leukemia is -3.91% (active); with RPMI-8226 leukemia it was -31.3% (active); in the experiment with OVCAR-8 ovarian, 20.6%; in the experiment on OVCAR-5 ovarian it was -26.2% (active); in the experiment with OVCAR-4 ovarian it was -24.1% (active); in the experiment with SK-OV-3 ovarian it was 5.33% (active). The growth in the experiment with IGROV1 ovarian is -24.5% (active); in the experiment with OVCAR-3 ovarian it was -73.1% (active); in the experiment with HS 578T breast, 12.7%; in the experiment on NCI/ADR-RES ovarian, 10.6%; in the experiment with T-47D breast it was -29% (active); with BT-549 breast, -52.7% (active). The growth in the experiment on MDA-MB-435 melanoma is -28.6% (active); with SW-620 colon it was 3.04% (active); with MCF7 breast it was -12.5% (active); in the experiment on HCT-116 colon, -31.8% (active); with HCC-2998 colon it was -43.1% (active); in the experiment with KM12 colon it was -62.1% (active).
`CC/C(Cc1ccccc1)=C(\c1ccc(OCCN2CCCCCC2)cc1)c1ccc(OC(=O)NCc2ccccc2)cc1`: the growth in the experiment with SR leukemia is -21.1% (active); in the experiment with RPMI-8226 leukemia, 30.8%; in the experiment with OVCAR-8 ovarian it was 58.9%; in the experiment on OVCAR-5 ovarian, 80.9%; in the experiment with OVCAR-4 ovarian it was 57%; with SK-OV-3 ovarian it was 88.6%. The growth in the experiment on IGROV1 ovarian is 63.5%; in the experiment with OVCAR-3 ovarian, 89.8%; in the experiment on HS 578T breast, 78.6%; with NCI/ADR-RES ovarian it was 74%; in the experiment with T-47D breast it was 40.9%; in the experiment with BT-549 breast, 81.9%. Also, the growth was 79.6% with MDA-MB-435 melanoma; 64.5% in the experiment on SW-620 colon; 13.7% in the experiment with MCF7 breast; 2.8% (active) in the experiment with HCT-116 colon; 65.2% in the experiment on HCC-2998 colon; 67.9% in the experiment on KM12 colon.
As to `COc1ccc2nc3ccccc3c(NCc3ccccc3)c2c1`, the growth is 4.27% (active) in the experiment on SR leukemia; -30.9% (active) in the experiment on RPMI-8226 leukemia; 28.2% in the experiment on OVCAR-8 ovarian; 29% in the experiment on OVCAR-5 ovarian; 40.8% in the experiment on OVCAR-4 ovarian; 44.5% in the experiment on SK-OV-3 ovarian. For the same molecule, the growth in the experiment with IGROV1 ovarian is 16.4%; with OVCAR-3 ovarian, 41%; in the experiment on HS 578T breast, 25.2%; in the experiment on NCI/ADR-RES ovarian, 18.3%; in the experiment with T-47D breast, 35.3%; in the experiment with BT-549 breast it was 50.3%. Further, the growth is 33.8% in the experiment with MDA-MB-435 melanoma; 19.5% with SW-620 colon; 4.29% (active) in the experiment with MCF7 breast; 14.8% with HCT-116 colon; -35.5% (active) in the experiment with HCC-2998 colon; 36.5% in the experiment with KM12 colon.
As to `CC1=C(C(=O)n2c3ccccc3c3ccccc32)C(c2cccc([N+](=O)[O-])c2)C(C(=O)n2c3ccccc3c3ccccc32)=C(C)N1`, the growth in the experiment on SR leukemia is 68.5%; with RPMI-8226 leukemia it was 93.4%; in the experiment on OVCAR-8 ovarian, 99.4%; with OVCAR-5 ovarian it was 99.2%; in the experiment with OVCAR-4 ovarian, 103%; in the experiment on SK-OV-3 ovarian, 97.7%. For the same molecule, the growth in the experiment on IGROV1 ovarian was 98.4%; in the experiment on OVCAR-3 ovarian, 100%; with HS 578T breast, 96.5%; with NCI/ADR-RES ovarian it was 98.7%; with T-47D breast, 80.5%; with BT-549 breast, 102%. Moreover, the growth in the experiment with MDA-MB-435 melanoma is 117%; in the experiment on SW-620 colon, 100%; in the experiment on MCF7 breast, 94.8%; in the experiment on HCT-116 colon it was 91.8%; in the experiment on HCC-2998 colon, 102%; with KM12 colon it was 94.8%.
As to `CN1CCN(c2ccc(NC(=O)c3cncnc3Nc3ccc4c(ccn4Cc4cccc(F)c4)c3)cc2)CC1`, the growth is 10.9% with SR leukemia; 46.1% with RPMI-8226 leukemia; 34.9% in the experiment on OVCAR-8 ovarian; 65.5% in the experiment on OVCAR-5 ovarian; 66.2% with OVCAR-4 ovarian; 97.4% in the experiment on SK-OV-3 ovarian. The growth with IGROV1 ovarian is 77.1%; in the experiment with OVCAR-3 ovarian, 80.8%; in the experiment on HS 578T breast, 68.3%; in the experiment on NCI/ADR-RES ovarian, 75.8%; in the experiment on T-47D breast, 48.8%; with BT-549 breast, 85.6%. Further, the growth in the experiment with MDA-MB-435 melanoma is -79.7% (active); with SW-620 colon, 5.18% (active); in the experiment with MCF7 breast it was 12.8%; in the experiment on HCT-116 colon, 13.1%; in the experiment with HCC-2998 colon it was 61.6%; in the experiment with KM12 colon it was 46.7%.
In the case of `CN1C(=O)/C(=C/c2ccc(C(=O)Nc3ncc(Cc4ccc(F)cc4)s3)cc2)SC1=S`, the growth in the experiment with SR leukemia is 44.5%; with RPMI-8226 leukemia, 54.6%; with OVCAR-8 ovarian, 57.9%; in the experiment with OVCAR-5 ovarian, 61.2%; in the experiment on OVCAR-4 ovarian, 60.1%; in the experiment on SK-OV-3 ovarian, 40.3%. For the same molecule, the growth with IGROV1 ovarian was 54.3%; with OVCAR-3 ovarian, 27.7%; in the experiment with HS 578T breast, 37.9%; in the experiment with NCI/ADR-RES ovarian, 28.7%; with T-47D breast, 34.5%; in the experiment on BT-549 breast, 54.9%. In addition, the growth was -36.3% (active) in the experiment with MDA-MB-435 melanoma; 28.8% with SW-620 colon; 46.8% in the experiment with MCF7 breast; 32.6% in the experiment with HCT-116 colon; 41.1% in the experiment on HCC-2998 colon; 15.6% in the experiment on KM12 colon.
For `O=C1NC(=C(Cl)Cl)/C(=N/S(=O)(=O)N2CCCCC2)N1`, the growth was -46% (active) with SR leukemia; -22.7% (active) in the experiment with RPMI-8226 leukemia; 9.05% (active) with OVCAR-8 ovarian; 90.9% in the experiment with OVCAR-5 ovarian; 79.9% with OVCAR-4 ovarian; 94% with SK-OV-3 ovarian. Also, the growth with IGROV1 ovarian is 1.81% (active); in the experiment on OVCAR-3 ovarian it was -57% (active); with HS 578T breast, 29.1%; in the experiment on NCI/ADR-RES ovarian, 98.5%; with T-47D breast, 41.6%; in the experiment with BT-549 breast, 63.6%. Besides, the growth in the experiment on MDA-MB-435 melanoma is 47.6%; in the experiment on SW-620 colon, -62.3% (active); with MCF7 breast, 10.1%; with HCT-116 colon, 6.37% (active); with HCC-2998 colon it was 4.74% (active); in the experiment on KM12 colon it was 5.62% (active).
On to `C=CC(=O)NCCOc1cccc(Nc2cc(NCCCNC(=O)C3CCC3)c(Br)cn2)c1`, for which the growth in the experiment on SR leukemia is -10.1% (active); in the experiment with RPMI-8226 leukemia, -22.8% (active); in the experiment with OVCAR-8 ovarian it was 4.84% (active); with OVCAR-5 ovarian, 2.75% (active); in the experiment with OVCAR-4 ovarian, -20.6% (active); in the experiment on SK-OV-3 ovarian, -54.4% (active). Moreover, the growth in the experiment with IGROV1 ovarian is 2.28% (active); with OVCAR-3 ovarian, -25.5% (active); in the experiment on HS 578T breast, -18.4% (active); in the experiment on NCI/ADR-RES ovarian it was 39.5%; with T-47D breast it was -10.5% (active); in the experiment with BT-549 breast it was -59.5% (active). Besides, the growth in the experiment on MDA-MB-435 melanoma was -1.47% (active); in the experiment with SW-620 colon, 2.26% (active); with MCF7 breast, 1.91% (active); with HCT-116 colon it was 4.97% (active); with HCC-2998 colon it was -43.7% (active); with KM12 colon it was 5.83% (active).
